TDP1 cell CPT: growth inhibition of DT40 Tdp1-/-;hTDP1 cells with camptothecin (screen for TDP1 inhibitors); chicken DT40 Tdp1-/-;hTDP1 cells + 20 nM CPT, ATP luminescence, 48 h; actives 12% (n = 420,000); Potency, µM (doses to about 46.2 µM), without a hit: at the highest dose activity change, negative = growth inhibition, actives largely listed as inhibitors; AID 686979; further: nearly all actives have a fitted effect of over 55% in size
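Chicken DT40 Tdp1-/- cells stably complemented with human TDP1 were seeded at 400 cells/well in medium containing 20 nM camptothecin, exposed to pin-transferred compounds, and grown at 37 °C for at least 48 hr. Viability was read as ATP luminescence.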
VDR inh: inhibitors of human vitamin D receptor; VDR-SRC2-3 peptide fluorescence polarization, 2 h; Potency, µM, inactives show max response, negative = inhibition, most hits filed as inhibitors; actives 0.93% (n = 400,000); AID 504847; P11473
Target sequence (P11473 whole entry, looked up): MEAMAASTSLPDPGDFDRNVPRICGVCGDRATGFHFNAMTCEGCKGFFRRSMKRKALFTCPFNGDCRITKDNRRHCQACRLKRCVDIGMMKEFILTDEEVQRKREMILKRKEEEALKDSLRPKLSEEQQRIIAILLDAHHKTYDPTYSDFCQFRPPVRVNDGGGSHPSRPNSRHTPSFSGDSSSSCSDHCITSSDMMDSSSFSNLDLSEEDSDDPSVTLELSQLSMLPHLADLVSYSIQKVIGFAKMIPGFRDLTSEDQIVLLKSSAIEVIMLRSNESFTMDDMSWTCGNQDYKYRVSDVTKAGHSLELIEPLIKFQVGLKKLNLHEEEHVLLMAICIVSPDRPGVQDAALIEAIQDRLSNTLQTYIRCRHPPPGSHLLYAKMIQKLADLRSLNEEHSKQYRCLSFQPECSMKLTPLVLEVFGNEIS
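Signal is fluorescence polarization, reporting how far test compounds block the interaction of VDR with the SRC2-3 coregulator peptide after a 2 h room-temperature incubation.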
TDP1 inh: TDP1 (human) enzyme inhibition; Q9NUW8; recombinant TDP1, AlphaScreen DNA substrate cleavage; Potency, µM (titrated, usually from 130 µM), for the others: at the highest dose activity change, negative = inhibition, actives largely listed as inhibitors; actives 0.28% (n = 350,000); AID 485290; further: nearly all actives have a fitted effect of over 40% in size
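Recombinant E. coli-expressed Tdp1 (1 nM) preincubated with compound 15 min at RT, then 5'-biotin/3'-phosphotyrosine-FITC DNA substrate (15 nM) added for 5 min. AlphaScreen beads (10 ug/ml) added, 10 min RT; tyrosine-FITC cleavage read as signal loss.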
TDP1 cell noCPT: qHTS for Inhibitors of human tyrosyl-DNA phosphodiesterase 1 (TDP1): qHTS in cells in absence of CPT; DT40 Tdp1-/- hTDP1 cells, no CPT, ATP luminescence, 48 h; Potency, µM (top dose mostly 46.2 µM), for inactives: at the top dose activity change, negative = growth inhibition, actives largely listed as inhibitors; actives 15% (n = 420,000); AID 686978, 2013; further: nearly all actives have a fitted effect of over 55% in size
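Chicken DT40 Tdp1-/- cells stably complemented with human TDP1 were seeded at 400 cells/well with DMSO in place of 20 nM camptothecin. After compound pinning, cells grew at least 48 hr at 37 °C; viability read by CellTiter-Glo luminescence.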
KAT2A inh: blocks human GCN5L2 histone acetyltransferase | GCN5L2 HAT assay, ThioGlo1 CoA-SH fluorescence | Potency, µM (top dose mostly 58.9 µM), inactives show top-dose activity change, negative = inhibition, most hits filed as inhibitors | actives 0.21% (n = 390,000) | AID 504327
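Titration-based screen in which CoA formation is detected via maleimide probe ThioGlo1 (50uM) turning fluorescent on thiol reaction; substrates H3(1-25) 75uM and acetyl-CoA 70uM, GCN5L2 20nM, 20 min incubation at room temperature.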
PLK1 PBD block: PLK1 (human) polo-box domain binding inhibition. P53350. Plk1 PBD binding of FITC phosphopeptide, fluorescence polarization. Potency, µM, for the others: max response, negative = inhibition, hits mostly inhibitors. actives 2.8% (n = 360,000); further: series mostly up to about 57 µM; nearly all actives have a fitted effect of over 65% in size
* = called active by the depositor; ? = inconclusive; nt = no result given; [ ] = remark or other dose. Only some compounds are listed: those with a hit (about 18% of all), similar ones and a draw of the others. The call rests on the fitted dose curve; in most records, active means well fitted curve in the direction sought with a large enough effect; inconclusive means small, poorly fitted or top-dose-only effect, or another doubt; inactive means no such curve, though single readings can be large; an effect the other way counts as inactive or inconclusive. On the % scale 0 is the no-effect control and ±100 the full control effect; potency means the concentration at half of the fitted maximal effect.

SMILES	TDP1 cell CPT	VDR inh	TDP1 inh	TDP1 cell noCPT	KAT2A inh	PLK1 PBD block
O=C(C1CCC1)N1CCc2cc(S(=O)(=O)Nc3ccc4c(c3)OCO4)ccc21	11.2µM*	-6.6%	8.5%[56.1 µM]	14.1µM*	-11.8%	0.5%
CCCC(=O)N1CCN(c2ccc(NC(=S)NC(=O)c3cccc(C)c3)cc2)CC1	?	7.2%	8.2%	23.1µM*	0.0%	-4.7%
O=[N+]([O-])c1ccc(S(=O)(=O)Nc2ccccn2)cc1	3.2%	-8.0%	nt	9.9%	1.9%	6.2%
O=C(N/N=C/c1ccc([N+](=O)[O-])o1)c1ccc2c(c1)OCO2	2.31µM*	1.8%	5.0%[56.1 µM]	5.8µM*	2.3%	-6.7%
CCc1nc2ccc(C(=O)Nc3cccc(NS(C)(=O)=O)c3)cn2c1N(C)C(=O)c1cccc(OC)c1	-9.5%	nt	nt	1.8%	nt	-3.5%
Cc1cccc(NC(=O)CNC(=O)COc2ccc(C(=O)c3ccc(F)cc3)cc2)c1C	18.4µM*	3.8%	0.0%	10.3µM*	0.2%	1.2%
Cc1ccc(-c2nnc(SCC(=O)N(CC(C)C)c3c(N)n(Cc4ccccc4)c(=O)[nH]c3=O)n2N)cc1	3.3%	-3.6%	0.9%	2.2%	?	-12.4%
CC(C)N(C(=O)COC(=O)Cn1cnc2ccccc21)c1ccccc1	-19.1%	15.0%	-3.4%	-14.0%	-5.4%	-9.4%
Cc1cc(C(=O)CSc2nnc(-c3cccnc3)n2-c2ccccc2F)c(C)n1CC1CCCO1 (stereo not given)	-24.1%	3.0%	-12.3%	23.1µM*	-1.9%	-1.3%
O=C(Nc1ccccc1)C1=C(O)CC(c2ccc(Cl)cc2)N2CCN=C12 (stereo not given)	?	-25.7%	2.4%	18.4µM*	-10.7%	6.6%
O=C(Nc1cnc2ccccc2c1)N1CCOCC1	-19.8%	2.3%	-1.0%	?	-3.4%	26.7µM*
O=c1[nH]c(C2CCN(S(=O)(=O)Cc3ccccc3)CC2)nc2c1nnn2Cc1ccccc1	?	3.9%	7.1%	?	-0.7%	-11.7%
CCCCOC(=O)c1ccc(OC(=O)c2sc3ncn(Cc4ccccc4Cl)c(=O)c3c2C)cc1	0.2%	19.4%	2.8%	-26.4%	-1.4%	nt
CCOC(=O)C1CCN(Cc2cc(C(C)C)c(O)c(C(C)C)c2)CC1	9.2µM*	-11.2%	0.6%	9.2µM*	6.8%	-9.0%
O=C(C[C@@H]1C/C=C\CC[C@H](Cc2ccc(F)cc2)C(=O)OC[C@@H]2CCCN2C1=O)N[C@H](CO)Cc1ccccc1	6.51µM*	4.4%	1.2%	5.17µM*	-17.6%	-6.7%
CCOC(=O)C1CCCN(C(=O)c2ccc3c(c2)C(C)(C)CCC3(C)C)CC1 (stereo not given)	8.2µM*	nt	nt	6.51µM*	nt	1.8%
COC(=O)c1cc(NC2c3ccccc3C(=O)N2Cc2ccco2)cc(C(=O)OC)c1 (stereo not given)	-7.0%	-7.7%	2.6%	2.1%	-9.1%	-10.0%
CC(C)C1Cc2c(sc3ncnc(NN)c23)CO1 (stereo not given)	8.2µM*	5.8%	nt	11.6µM*	-15.5%	-1.3%
COc1ccc(NC(=O)c2[nH]nc3c2CSc2ccccc2-3)c(OC)c1	-13.2%	13.7%	1.3%	-28.0%	-0.6%	nt
Cc1ccc2cc(CN(Cc3nnnn3C3CCCCC3)CC3CCCO3)c(=O)[nH]c2c1 (stereo not given)	14.6µM*	5.3%	6.2%	16.4µM*	-3.6%	-9.5%
Cc1ccccc1-n1c(SCC(=O)NCc2cccs2)nc2ccccc2c1=O	?	-20.9%	2.6%	?	-5.1%	-1.0%
COc1cccc(-c2nn3c(-c4cc(C)[nH]n4)nnc3s2)c1	15.8µM*	1.9%	0.0%	11.2µM*	-0.7%	2.6%
